Reference: PubChem BioAssay AID1159580 (chemical genetic matrix, 2015)
Several values for one entry are separate records, joined by “and”; a condition that tells them apart may be missing. Equal values may be shown once. The whole screen tested about 5,500 compounds, of which about 2,000 (36%) were called active. About 18% were inconclusive and are not listed. No stated cut-off is given here; in the data, active means normalized growth mostly below about 0.91 (no sharp cut-off); inconclusive means no clear call, values can overlap the other calls; inactive means mostly above about 0.92. The list shows a part of the results.

Experiment: chemical genetic growth profiling, strain panel (AID 1159580);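 further: tested at 20 µM; growth read once vehicle control cultures reached saturation at 30 °C; 1 = growth at the plate median or of vehicle wells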
Settings: S. cerevisiae deletion strains, growth OD

Measured: normalized growth

COc1ccc2c(c1OC)C(=O)O[C@@H]2[C@H]1c2cc3c(cc2CCN1C)OCO3
inactive: locus YAL013W, strain DEP1, stronger effect = lower value 1.03 | locus YAL021C, strain ccr4, stronger effect = lower value 1.01 | locus YAL026C, strain drs2, stronger effect = lower value 0.993 | locus YAL030W, strain snc1, stronger effect = lower value 0.991 | locus YBL061C, strain skt5, stronger effect = lower value 0.992 | locus YBR009C, strain hhf1, stronger effect = lower value 0.984 | locus YBR021W, strain FUR4, stronger effect = lower value 1.04 | locus YBR023C, strain chs3, stronger effect = lower value 0.987 | locus YBR171W, strain sec66, stronger effect = lower value 1 | locus YBR229C, strain ROT2, stronger effect = lower value 1.01 | locus YBR231C, strain swc5, stronger effect = lower value 0.989 | locus YBR279W, strain paf1, stronger effect = lower value 0.992 | locus YCL011C, strain gbp2, stronger effect = lower value 0.996 | locus YCL016C, strain dcc1, stronger effect = lower value 0.974 | locus YCL029C, strain bik1, stronger effect = lower value 1.02 | locus YCL061C, strain MRC1, stronger effect = lower value 0.995 | locus YCL069W, strain vba3, stronger effect = lower value 1 | locus YCR088W, strain abp1, stronger effect = lower value 0.997 | locus YDL005C, strain med2, stronger effect = lower value 0.997 | locus YDL035C, strain GPR1, stronger effect = lower value 1.03 | locus YDL040C, strain nat1, stronger effect = lower value 0.991 | locus YDL074C, strain BRE1, stronger effect = lower value 1.03 | locus YDL101C, strain DUN1, stronger effect = lower value 1.01 | locus YDL134C, strain PPH21, stronger effect = lower value 1.01 | locus YDL185W, strain tfp1, stronger effect = lower value 1.03 | locus YDL192W, strain arf1, stronger effect = lower value 1.02 | locus YDR001C, strain nth1, stronger effect = lower value 1 | locus YDR069C, strain doa4, stronger effect = lower value 0.981 | locus YDR101C, strain arx1, stronger effect = lower value 1.01 | locus YDR137W, strain rgp1, stronger effect = lower value 0.969 | locus YDR150W, strain NUM1, stronger effect = lower value 1.02 | locus YDR159W, strain sac3, stronger effect = lower value 0.991 | locus YDR162C, strain NBP2, stronger effect = lower value 1.02 | locus YDR195W, strain ref2 0.985 | locus YDR297W, strain sur2, stronger effect = lower value 0.985 | locus YDR318W, strain mcm21, stronger effect = lower value 1.03 | locus YDR334W, strain swr1, stronger effect = lower value 0.998 | locus YDR335W, strain msn5, stronger effect = lower value 0.989 | locus YDR388W, stronger effect = lower value 1.02 | locus YDR392W, strain spt3, stronger effect = lower value 0.929 | locus YDR502C, strain sam2, stronger effect = lower value 1.01 | locus YEL003W, strain gim4, stronger effect = lower value 1.01 | locus YEL037C, strain rad23, stronger effect = lower value 1 | locus YEL061C, strain CIN8 (second series), stronger effect = lower value 1.01 | locus YEL061C, strain CIN8, stronger effect = lower value 1.01 | locus YER015W, strain faa2, stronger effect = lower value 0.974 | locus YER016W, strain bim1, stronger effect = lower value 0.991 | locus YER110C, stronger effect = lower value 1.03 | locus YER111C, strain swi4, stronger effect = lower value 1.01 | locus YER155C, strain BEM2 (second series), stronger effect = lower value 0.995 | locus YER155C, strain BEM2, stronger effect = lower value 1.02 | locus YER167W, strain BCK2, stronger effect = lower value 1.04 | locus YFR010W, strain ubp6, stronger effect = lower value 1.01 | locus YGL078C, strain dbp3, stronger effect = lower value 1.03 | locus YGL086W, strain mad1, stronger effect = lower value 1.03 | locus YGL167C, strain pmr1, stronger effect = lower value 0.984 | locus YGL173C, strain kem1, stronger effect = lower value 0.993 | locus YGL227W, strain vid30, stronger effect = lower value 0.994 | locus YGL240W, strain doc1, stronger effect = lower value 0.958 | locus YGL248W, strain PDE1, stronger effect = lower value 1.02 | locus YGL253W, strain hxk2, stronger effect = lower value 0.999 | locus YGR078C, strain PAC10, stronger effect = lower value 1.01 | locus YGR135W, strain pre9, stronger effect = lower value 1.01 | locus YGR229C, strain SMI1, stronger effect = lower value 1.03 | locus YGR252W, strain gcn5, stronger effect = lower value 1.06 | locus YHR013C, strain ard1, stronger effect = lower value 0.965 | locus YHR027C, strain rpn1, stronger effect = lower value 1.01 | locus YHR030C, strain SLT2, stronger effect = lower value 1.02 | locus YHR079C, strain IRE1 (second series), stronger effect = lower value 1.02 | locus YHR079C, strain IRE1, stronger effect = lower value 0.995 | locus YHR094C, strain hxt1, stronger effect = lower value 1.02 | locus YHR129C, strain ARP1, stronger effect = lower value 1.02 | locus YHR142W, strain chs7, stronger effect = lower value 1.01 | locus YHR200W, strain rpn10, stronger effect = lower value 1.01 | locus YIL066C, strain RNR3, stronger effect = lower value 1.02 | locus YIL073C, strain SPO22, stronger effect = lower value 1.11 | locus YIL125W, strain kgd1, stronger effect = lower value 1.02 | locus YIR030C, strain dcg1, stronger effect = lower value 1.01 | locus YJL092W, strain hpr5, stronger effect = lower value 0.999 | locus YJL095W, strain BCK1 (second series), stronger effect = lower value 0.996 | locus YJL095W, strain BCK1, stronger effect = lower value 1.01 and 1 | locus YJL115W, strain asf1, stronger effect = lower value 0.997 | locus YJL129C, strain trk1, stronger effect = lower value 1.02 | locus YJL134W, strain LCB3, stronger effect = lower value 1.01 | locus YJL154C, strain vps35, stronger effect = lower value 0.999 | locus YJL164C, strain tpk1, stronger effect = lower value 0.984 | locus YJL166W, strain qcr8, stronger effect = lower value 0.975 | locus YJL168C, strain set2, stronger effect = lower value 1.01 | locus YJL187C, strain SWE1 (second series), stronger effect = lower value 1.02 | locus YJL187C, strain SWE1, stronger effect = lower value 0.988 | locus YJR043C, strain POL32, stronger effect = lower value 1.06 | locus YJR066W, strain TOR1, stronger effect = lower value 0.975
